ELG1 repair inh: qHTS screen for small molecules that inhibit ELG1-dependent DNA repair in human embryonic kidney (HEK293T) cells expressing luciferase-tagged ELG1; HEK293T ELG1-luciferase reporter, luminescence, 16 h; DNA damage induced by 5-fluorouridine; Potency, µM (doses to about 46.1 µM), for inactives: top-dose activity change, negative = inhibition, actives largely listed as inhibitors; hit rate 2.3% among 330,000; AID 504467, 2011; further: on the % scale 0 is the no-effect control and ±100 the full control effect; nearly all actives have a fitted effect of over 55% in size
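Cells (2,000 per well) received 5-fluorouridine plus test compound or DMSO and were incubated 16 hr at 37 °C, 5% CO2. Luciferase activity was read by luminescence 30 min after ONE-Glo addition; signal suppression marked inhibition of damage-induced ELG1 function.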
ELG1 genotoxic: qHTS screen for small molecules that induce genotoxicity in human embryonic kidney (HEK293T) cells expressing luciferase-tagged ELG1; HEK293T ELG1-luciferase reporter, luminescence, 16 h; Potency, µM (series often up to 46 µM), for inactives: at the top dose activity change, positive = activation, hits mostly activators; hit rate 1.3% among 330,000; AID 504466, 2011; further: % of control where 0% means no effect; nearly all actives have a fitted effect of over 60% in size
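HEK293T cells expressing luciferase-tagged ELG1 were treated with compound or DMSO for 16 hr at 37°C. Luciferase activity was then read after 30 min with ONE-Glo at room temperature; rising signal flags genetic stress.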
SMN2 splice enh: qHTS Assay for Enhancers of SMN2 Splice Variant Expression | HEK293 SMN2-luciferase splicing reporter, luminescence, 30-36 h | Potency, µM (titrated, usually from 46.1 µM), without a hit: top-dose activity change, positive = activation, usual class: activators | hit rate 2.8% among 210,000; further: % of control where 0% means no effect; nearly all actives have a fitted effect of over 55% in size
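HEK293 cells carry an SMN2 minigene-luciferase reporter in which exon 7 inclusion puts luciferase in frame. Cells were seeded at 2000 cells/well, attached for 10-12 hours, then exposed to compounds for 30-36 hours at 37C before ONE-Glo luminescence.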
FLuc modulator: qHTS profiling assay for firefly luciferase inhibitor/activator using purifed enzyme and Km concentrations of substrates (counterscreen for miR-21 project). Luciferin 4-monooxygenase (Photinus pyralis), P08659. purified FLuc, Km substrates, luminescence inhibition. Potency, µM (titrated, usually from 57.5 µM), without a hit: at the top dose activity change, negative = inhibition, actives largely listed as inhibitors. hit rate 6.9% among 360,000. AID 588342, 2011;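 further: plate controls were vehicle for no effect and reference inhibitor for full effect; nearly all actives have a fitted effect of over 55% in size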
Target sequence (P08659 whole entry, looked up): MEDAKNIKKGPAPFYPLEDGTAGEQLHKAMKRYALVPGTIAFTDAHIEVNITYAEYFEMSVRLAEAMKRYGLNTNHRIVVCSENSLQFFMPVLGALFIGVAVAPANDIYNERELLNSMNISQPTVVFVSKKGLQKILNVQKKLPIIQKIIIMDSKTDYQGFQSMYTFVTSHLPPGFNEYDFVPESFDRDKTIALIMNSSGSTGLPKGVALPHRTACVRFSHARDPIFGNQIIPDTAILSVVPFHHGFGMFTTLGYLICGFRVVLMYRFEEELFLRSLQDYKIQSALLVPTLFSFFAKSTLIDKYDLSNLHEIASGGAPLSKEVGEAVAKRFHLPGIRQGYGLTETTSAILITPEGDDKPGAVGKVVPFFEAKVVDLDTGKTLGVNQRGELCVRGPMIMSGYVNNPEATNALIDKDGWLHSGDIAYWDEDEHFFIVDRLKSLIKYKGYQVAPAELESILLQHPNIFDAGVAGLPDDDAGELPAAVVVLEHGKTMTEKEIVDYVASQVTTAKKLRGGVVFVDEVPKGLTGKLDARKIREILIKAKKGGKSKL
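Purified P. pyralis luciferase, 10 nM final, with Km-level 10 uM D-luciferin and 10 uM ATP in 50 mM Tris acetate pH 7.5, 10 mM Mg acetate, 0.01% Tween-20, 0.05% BSA; 6-point qHTS titration about 60 µM downward; luminescence read.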
Rab9 prom act: qHTS Assay for Rab9 Promoter Activators | Huh7 Rab9 promoter-luciferase reporter, luminescence, 24 h | Potency, µM (series often up to 9.22 µM), for inactives: at the top dose activation, negative = inhibition, actives largely listed as activators | hit rate 2.8% among 320,000; further: % of control where 0% means no effect; nearly all actives have a fitted effect of over 60% in size
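Huh7 cells stably carrying Rab9 promoter–luciferase reporter, plated 1500 cells/well, compound added after 2 h and incubated 24 h at 37 °C; luciferase luminescence then read after 10 min with detection reagent.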
NPC1 prom act: qHTS Assay for NPC1 Promoter Activators; Huh7 NPC1 promoter luciferase reporter, 24 h; Potency, µM (series often up to 9.22 µM), without a hit: top-dose activation, actives largely listed as activators; hit rate 2.4% among 320,000; further: % of control where 0% means no effect; nearly all actives have a fitted effect of over 60% in size
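Stable NPC1-promoter luciferase Huh7 line; cpd (DMSO) 24 h, 37 °C, 5% CO2; Amplite luciferase reagent 10 min RT; luminescence readout. qHTS format.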
Numbers without * were called inactive; ? = inconclusive; nt = no result shown; [ ] = remark or other dose. Compounds with a hit are over-represented: about 9.3% of the library has one in this group of screens. The call rests on the fitted dose curve; in most records, active means well fitted curve in the direction sought with a large enough effect; inconclusive means small, poorly fitted or top-dose-only effect, or another doubt; inactive means no such curve, though single readings can be large; an effect the other way counts as inactive or inconclusive. Potency means the concentration at half of the fitted maximal effect.

SMILES	ELG1 repair inh	ELG1 genotoxic	SMN2 splice enh	FLuc modulator	Rab9 prom act	NPC1 prom act
COc1ccc(CC(=O)Nc2cc3oc4ccccc4c3cc2OC)cc1	?	15.4%	14.1µM*	15.1µM*	?	?
CCN1C(=O)/C(=C/c2cnn(CC)c2C)SC1=S	?	?	-4.4%	?	1.0%	0.7%
CCOc1nc(NCc2ccco2)nc(Nc2ccc(OC)cc2)n1	?	7.8%	12.3%	?	2.2%	-1.4%
O=C(NCCc1ccccc1)C(=O)NCC(c1cccnc1)N1CCN(c2ccccc2)CC1 (centres undefined)	nt	nt	nt	-8.0%	nt	nt
COc1cccc(-n2c(C)cc(/C=C3/C(=N)N4C(=NC3=O)SN=C4S(C)(=O)=O)c2C)c1	?	4.6%	19.7%	5.36µM*	1.1%	1.3%
O=C(Nc1cccc2cccnc12)c1cccc2ccccc12	?	13.4%	-23.0%	?	-5.9%	-0.6%
O=[N+]([O-])c1cccnc1NCCc1c[nH]c2ccccc12	?	13µM*	nt	?	2.51µM*	3.55µM*
CC(=O)N(Cc1ccc(F)cc1)C1=C(NCc2ccccc2)C(=O)c2ccccc2C1=O	20.6µM*	-8.9%	-48.7%	-12.5%	-31.6%	-26.1%
COc1ccc(/C=C/C(=O)NC(=S)Nc2cc([N+](=O)[O-])ccc2O)cc1OC	-0.9%	1.6%	2.7%	7.57µM*	0.7%	-0.6%
Cc1cc(Cl)cc(C)c1OCC(=O)N1CCN(c2ncccn2)CC1	1.0%	-0.2%	nt	4.6%	-5.3%	-3.9%
COc1ccc(/C=C/C(=O)Nc2ccc(-n3nncc3-c3ccccc3)cc2)cc1OC	14.6µM*	-9.1%	0.6%	5.0%	-0.2%	-7.3%
O=C(NCc1cn(-c2ccccc2)nc1-c1ccccc1)c1cccc([N+](=O)[O-])c1	20.6µM*	-0.4%	3.8%	?	-1.4%	1.1%
O=C1C=CC(=O)N1c1cccc(-c2ccccc2)c1	9.8%	5.1%	nt	?	0.1%	2.6%
CCOC(=O)c1snc(C(=O)NC2CCCCC2)c1N	?	8.2µM*	nt	13.5µM*	3.55µM*	?
CC1=NC(=O)C(N=Nc2ccccc2C(=O)O)N1c1ccccc1 (centres undefined)	-27.2%	-7.2%	11.9%	15.1µM*	26.2%	7.3%
O=[N+]([O-])c1ccc(N/N=C/c2ccc[nH]2)cc1	28.3%	11.3%	-32.1%	?	1.9%	-9.4%
Cc1ccc2c(CC(=O)NNC(=O)c3ccccc3O)coc2c1	-0.5%	0.1%	nt	-24.6%	-2.5%	12.7%
CCn1cc(C(=O)NCCCN(CC(C)C)CC(C)C)c(=O)c2cc(S(=O)(=O)N(C)C3CCCCC3)ccc21	-11.0%	-2.5%[9.26 µM]	-6.2%	-1.4%	0.0%	0.2%
Cc1cc(=O)[nH]c(SCC(=O)Nc2nc3ccccc3s2)n1	6.5%	-0.1%	-21.4%	?	-0.9%	1.0%
Cc1ccccc1OCc1nnc(SCC(=O)Nc2ccc3c(c2)oc2ccccc23)n1C	0.0%	?	?	-12.9%	27.9%	23.8%
CCCC(=O)NC(c1ccc(OC)cc1)c1ccc2cccnc2c1O (centres undefined)	?	2.8%	nt	-0.8%	-57.3%	-22.7%
COc1ccccc1C(=O)NNC(=O)c1cccc(Br)c1	?	?	nt	12µM*	?	2.82µM*
Cc1cnc(NC(=O)COc2ccccc2Cl)s1	?	?	0.794µM*	0.269µM*	0.251µM*	0.1µM*
O=C(C1CCN(S(=O)(=O)c2cccnc2)CC1)N1CCN(c2cccc(Cl)c2)CC1	20.6µM*	-12.3%	-42.8%	0.4%	-24.5%	0.6%
Cc1cc(=O)c(C(=O)OC(C)C(=O)NC(N)=O)nn1-c1ccc(Cl)cc1 (centres undefined)	16.2%	3.7%	nt	1.8%	2.5%	-0.3%
SMILES	ELG1 repair inh	ELG1 genotoxic	SMN2 splice enh	FLuc modulator	Rab9 prom act	NPC1 prom act
O=C(/C=C/c1ccc2c(c1)OCCCO2)c1ccc2ccccc2c1O	?	?	-34.3%	2.69µM*	?	3.16µM*
COc1cccc(C(=O)Nc2nnc(C(C)C)s2)c1	?	3.66µM*	2.51µM*	3.38µM*	1µM*	3.55µM*
CC(NC(=O)CN1C(=O)NC(c2ccccc2)(c2ccccc2)C1=O)c1cccs1 (centres undefined)	-2.0%	-3.3%	nt	1.2%	-5.5%	0.4%
COc1cccc(C(=O)Nc2cccc3cccnc23)c1OC	?	9.0%	nt	23.9µM*	0.9%	10.4%
Cc1nc(SCc2ccc(OCCC(C)C)cc2)n[nH]1	?	?	?	21.3µM*	?	?
O=C1CNC(=O)/C(=C\c2ccc(F)cc2)N1	0.9%	0.2%	nt	1.6%	1.2%	4.0%
COc1ccc(SC[C@H](CC(C)C)N2CCN(C)CCC2=O)cc1	?	?	nt	?	20.5%	?
COc1ccc(-c2nc(CSCC(=O)NCc3ccc4c(c3)OCO4)c(C)o2)cc1	?	-5.9%	-16.6%	26.9µM*	0.7%	-1.0%
CCCCOc1ccc(C(=O)Nc2ccc(N3CCN(C)CC3)cc2)cc1	10.9%	5.1%	11.7%	-12.1%	-4.1%	-2.6%
Cc1ccc(-c2nnc(-c3ccc(Br)cc3)o2)o1	?	?	12.6µM*	3.01µM*	3.16µM*	?
COc1ccc(NC(=O)/C=C/c2ccc(OC)c(OC)c2)cn1	-16.1%	-8.5%	nt	?	-5.8%	-3.3%
NC(=O)c1sc2nc(-c3cccs3)ccc2c1N	?	?	nt	9.53µM*	?	?
O=C(Nc1ccc(Br)cc1)N1CCCC(O)C1 (centres undefined)	?	13.9%	3.8%	-10.2%	19.9%	10.4%
Cc1cc2c(cc(C(=O)OC(C(=O)NCc3ccco3)C(C)C)n2C)o1 (centres undefined)	23.1µM*	-9.3%	-16.5%	-1.5%	0.0%	-0.8%
O=C(Nc1ccc(N2CCCC2)c(Cl)c1)c1cccnc1	?	5.0%	15.8µM*	12µM*	2.82µM*	3.16µM*
Cc1sc2nc(CN(C(=O)NC3CCCCC3)C3CCCC3)[nH]c(=O)c2c1C	20.6µM*	-2.6%	nt	4.0%	0.0%	-2.5%

High-throughput results (PubChem BioAssay)
